Values joined by “and” are separate entries in the source; they are usually repeats but may differ in a detail not shown here. Equal entries are not always repeated. Results filed as inconclusive are left out. Some compounds were tested as several samples or in several runs, with calls that do not always agree. Active and inactive are the calls of the source. Calls follow the shape of the dose curve; as a rule, active = well fitted curve in the direction sought with a large enough effect in the repeat runs; inconclusive = weak or mixed curves; inactive = no such curve, though single readings can be large; an effect the other way counts as inactive or inconclusive.
Columns and labels:
[1] = qHTS RealTime-Glo MT Cell Viability Assay in HepG2 cells - 40 hour (AID 1224870); also: nearly all actives have a fitted effect of over 50% in size
In short: (§1)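 HepG2 cells mixed with RealTime-Glo MT reagents (NanoLuc plus cell-permeant prosubstrate) were seeded at 600 cells/well, incubated 5 h at 37 C/5% CO2, then pinned with compounds in DMSO; nonlytic luminescence tracked viability during 40 h treatment.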

[2] = A CellTox Green Cytotoxicity Assay to monitor cytotoxicity in HEK293 cells - 40 hour (AID 1224871); also: nearly all actives have a fitted effect of over 45% in size
In short: (§2)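 Fluorescence intensity, read at 0, 8, 16, 24, 32 and 40 h of compound treatment, reflected dye binding to DNA of dead HEK293 cells; compounds (23 nL, DMSO) were added 5 h after plating cells with reagent.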

[3] = qHTS RealTime-Glo MT Cell Viability Assay in HEK293 cells - 16 hour (AID 1224872); also: nearly all actives have a fitted effect of over 50% in size; also: potency is read from the fitted curve at half-maximal effect
In short: (§3)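 Viability tracked continuously by luminescence as live cells reduce a prosubstrate for NanoLuc; HEK293 cells preincubated 5 h, compound-treated at 37 C, and read at 0, 8, 16, 24, 32 and 40 h.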

[4] = qHTS RealTime-Glo MT Cell Viability Assay in HepG2 cells - 8 hour (AID 1224873); also: nearly all actives have a fitted effect of over 55% in size
In short: as §1

[5] = qHTS RealTime-Glo MT Cell Viability Assay in HEK293 cells - 40 hour (AID 1224874); conditions: RealTime-Glo luminescence; max response: stronger effect = lower value; also: nearly all actives have a fitted effect of over 50% in size; also: potency is read from the fitted curve at half-maximal effect
In short: (§4)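 Viable HEK293 cells reduce a cell-permeant prosubstrate; the product diffuses out and is consumed by NanoLuc in the medium to give light. Compounds went in after a 5 h incubation and plates were read over the treatment course.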

[6] = A CellTox Green Cytotoxicity Assay to monitor cytotoxicity in HepG2 cells - 16 hour (AID 1224876); also: nearly all actives have a fitted effect of over 45% in size
In short: (§5)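 Using 1536-well format, dye-containing HepG2 suspension was seeded, allowed 5 h at 37 C/5% CO2, dosed by pintool with compounds, positive and negative controls, and imaged for fluorescence across 40 h.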

[7] = qHTS RealTime-Glo MT Cell Viability Assay in HepG2 cells - 32 hour (AID 1224877); also: nearly all actives have a fitted effect of over 55% in size
In short: (§6)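 Viability was tracked continuously by NanoLuc luminescence from prosubstrate reduced by living HepG2 cells, at successive time points over 40 h of compound exposure. Cells with reagent were preincubated 5 h at 37 °C before compound addition.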

[8] = A CellTox Green Cytotoxicity Assay to monitor cytotoxicity in HepG2 cells - 24 hour (AID 1224878); also: nearly all actives have a fitted effect of over 45% in size; also: potency is read from the fitted curve at half-maximal effect
In short: as §5

[9] = A CellTox Green Cytotoxicity Assay to monitor cytotoxicity in HepG2 cells - 40 hour (AID 1224879); also: nearly all actives have a fitted effect of over 40% in size; also: potency is read from the fitted curve at half-maximal effect
In short: as §5

[10] = qHTS RealTime-Glo MT Cell Viability Assay in HEK293 cells - 0 hour (AID 1224880); also: top concentration of the series differs between compounds; nearly all actives have a fitted effect of over 45% in size
In short: as §4

[11] = A CellTox Green Cytotoxicity Assay to monitor cytotoxicity in HEK293 cells - 32 hour (AID 1224881); also: nearly all actives have a fitted effect of over 40% in size
In short: as §2

[12] = A CellTox Green Cytotoxicity Assay to monitor cytotoxicity in HepG2 cells - 0 hour (AID 1224882); also: nearly all actives have a fitted effect of over 35% in size
In short: as §5

[13] = A CellTox Green Cytotoxicity Assay to monitor cytotoxicity in HepG2 cells - 32 hour (AID 1224883); also: nearly all actives have a fitted effect of over 50% in size; also: potency is read from the fitted curve at half-maximal effect
In short: as §5

[14] = A CellTox Green Cytotoxicity Assay to monitor cytotoxicity in HEK293 cells - 8 hour (AID 1224884); also: nearly all actives have a fitted effect of over 35% in size
In short: as §2

[15] = qHTS RealTime-Glo MT Cell Viability Assay in HepG2 cells - 16 hour (AID 1224885); also: nearly all actives have a fitted effect of over 50% in size
In short: as §6

[16] = qHTS RealTime-Glo MT Cell Viability Assay in HEK293 cells - 24 hour (AID 1224886); also: nearly all actives have a fitted effect of over 50% in size; also: potency is read from the fitted curve at half-maximal effect
In short: as §3

[17] = qHTS RealTime-Glo MT Cell Viability Assay in HEK293 cells - 8 hour (AID 1224887)
In short: as §4

[18] = A CellTox Green Cytotoxicity Assay to monitor cytotoxicity in HEK293 cells - 16 hour (AID 1224888); also: nearly all actives have a fitted effect of over 35% in size
In short: as §2

[19] = qHTS RealTime-Glo MT Cell Viability Assay in HepG2 cells - 0 hour (AID 1224889); also: nearly all actives have a fitted effect of over 50% in size
In short: as §6

[20] = A CellTox Green Cytotoxicity Assay to monitor cytotoxicity in HEK293 cells - 24 hour (AID 1224875)
In short: as §2
% is scaled to controls: 0 for no effect and ±100 for the full control effect.

CCCCOCCOCCOCc1cc2c(cc1CCC)OCO2
inactive: Potency [1] | Potency [2] | Potency [3] | Potency [4] | max response [5] -15.9% | Potency [6] | Potency [7] | Potency [10] | Potency [11] | Potency [12] | Potency [14] | Potency [15] | Potency [16] | Potency [17] | Potency [18] | Potency [19]
22.1 µM (active) and inactive: Potency [8] | Potency [9] | Potency [13]

C=CCOCC(CC)(CO)COCC=C
inactive: Potency [1] | Potency [2] | Potency [3] | Potency [4] | max response [5] 5.04% | Potency [6] | Potency [7] | Potency [8] | Potency [9] | Potency [10] | Potency [11] | Potency [12] | Potency [13] | Potency [14] | Potency [15] | Potency [16] | Potency [17] | Potency [18] | Potency [19]

NC(CSCC(=O)O)C(=O)O (stereo not given)
inactive: Potency [1] | Potency [2] | Potency [3] | Potency [4] | max response [5] 7.24% | Potency [6] | Potency [7] | Potency [8] | Potency [9] | Potency [10] | Potency [11] | Potency [12] | Potency [13] | Potency [14] | Potency [15] | Potency [16] | Potency [17] | Potency [18] | Potency [19]

NS(=O)(=O)c1ccccc1Cl
inactive: Potency [1] | Potency [2] | Potency [3] | Potency [4] | max response [5] -11.8% | Potency [6] | Potency [7] | Potency [8] | Potency [9] | Potency [10] | Potency [11] | Potency [12] | Potency [13] | Potency [14] | Potency [15] | Potency [16] | Potency [17] | Potency [18] | Potency [19]

C[C@@H]1CCN(C(=O)[C@H](CCCN=C(N)N)NS(=O)(=O)c2cccc3c2NC[C@H](C)C3)[C@@H](C(=O)O)C1
inactive: Potency [1] | Potency [2] | Potency [3] | Potency [4] | max response [5] 4.96% | Potency [6] | Potency [7] | Potency [8] | Potency [9] | Potency [10] | Potency [11] | Potency [12] | Potency [13] | Potency [14] | Potency [15] | Potency [16] | Potency [17] | Potency [18] | Potency [19]

CCOC(=O)c1ccc(C)cc1
inactive: Potency [1] | Potency [2] | Potency [3] | Potency [4] | max response [5] 8.25% | Potency [6] | Potency [7] | Potency [8] | Potency [9] | Potency [10] | Potency [11] | Potency [12] | Potency [13] | Potency [14] | Potency [15] | Potency [16] | Potency [17] | Potency [19]

N[C@H]1CN(c2c(F)cc3c(=O)c(C(=O)O)cn(C4C[C@H]4F)c3c2Cl)CC12CC2 (stereo not given in full)
inactive: Potency [1] | Potency [2] | Potency [3] | Potency [4] | max response [5] 11.4% | Potency [6] | Potency [7] | Potency [8] | Potency [9] | Potency [10] | Potency [11] | Potency [12] | Potency [13] | Potency [14] | Potency [15] | Potency [16] | Potency [18] | Potency [19]

C=C1CC[C@H]2C[C@@H]1C2(C)C
inactive: Potency [1] | Potency [2] | Potency [3] | Potency [4] | max response [5] 5.42% | Potency [6] | Potency [7] | Potency [8] | Potency [9] | Potency [10] | Potency [11] | Potency [12] | Potency [13] | Potency [14] | Potency [15] | Potency [16] | Potency [18] | Potency [19]

O=c1cc(-c2ccccc2)oc2ccccc12
inactive and 43.6 µM (active): Potency [9]
inactive and 48.7 µM (active): Potency [13]
active: Potency [3] 19.5 µM and 6.88 µM | Potency [5] 11 µM and 14.8 µM | Potency [16] 17.4 µM and 7.71 µM
inactive: Potency [1] | Potency [4] | Potency [20] | Potency [6] | Potency [7] | Potency [8] | Potency [10] | Potency [12] | Potency [14] | Potency [15] | Potency [18] | Potency [19]

CC/C=C\CC/C=C/C(OCC)OCC
inactive: Potency [2] | Potency [3] | Potency [4] | max response [5] 11.7% | Potency [20] | Potency [6] | Potency [7] | Potency [8] | Potency [9] | Potency [10] | Potency [11] | Potency [12] | Potency [13] | Potency [14] | Potency [15] | Potency [16] | Potency [17] | Potency [18] | Potency [19]

Cc1ccc(Cl)cc1Cl
inactive: Potency [1] | Potency [2] | Potency [3] | Potency [4] | max response [5] 13.6% | Potency [6] | Potency [7] | Potency [8] | Potency [9] | Potency [11] | Potency [12] | Potency [13] | Potency [14] | Potency [15] | Potency [16] | Potency [18] | Potency [19]

Nc1ccccc1S(=O)(=O)O
inactive: Potency [1] | Potency [2] | Potency [3] | Potency [4] | max response [5] 0.0936% | Potency [6] | Potency [7] | Potency [8] | Potency [9] | Potency [10] | Potency [11] | Potency [12] | Potency [13] | Potency [14] | Potency [15] | Potency [16] | Potency [17] | Potency [18] | Potency [19]

C1CN(CCOCCN2CCOCC2)CCO1
inactive: Potency [2] | Potency [3] | Potency [4] | max response [5] 4.52% | Potency [20] | Potency [6] | Potency [7] | Potency [8] | Potency [9] | Potency [10] | Potency [11] | Potency [12] | Potency [13] | Potency [14] | Potency [15] | Potency [16] | Potency [17] | Potency [18] | Potency [19]

Source: PubChem BioAssay (Tox21)
